Unmarked numbers belong to inactive results. No rule for the calls is given here.

Sequence of Pantothenate synthetase (Mycobacterium tuberculosis (strain ATCC 25618 / H37Rv)) (P9WIL5 whole entry, looked up): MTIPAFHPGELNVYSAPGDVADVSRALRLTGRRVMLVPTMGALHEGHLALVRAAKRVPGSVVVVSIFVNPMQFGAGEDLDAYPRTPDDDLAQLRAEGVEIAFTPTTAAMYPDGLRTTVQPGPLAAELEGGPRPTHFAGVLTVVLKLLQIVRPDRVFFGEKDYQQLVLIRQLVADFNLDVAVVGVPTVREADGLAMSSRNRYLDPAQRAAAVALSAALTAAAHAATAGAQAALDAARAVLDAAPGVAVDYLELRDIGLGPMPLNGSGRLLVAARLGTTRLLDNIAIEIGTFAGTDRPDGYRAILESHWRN

The experiment addresses Pantothenate synthetase (Mycobacterium tuberculosis (strain ATCC 25618 / H37Rv)) (UniProt P9WIL5). As to the kind of experiment: Recombinant Mtb pantothenate synthetase (PanC) inhibitors, coupled enzyme, confirmatory (AID 375).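 Also: 0% = full reaction with vehicle and 100% = no enzyme background.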 The following applies: coupled enzyme assay; at 10 µM, stronger effect = higher value.
As for `CC(=O)c1cccc(S(=O)(=O)NCC(c2ccco2)N2CCCCC2)c1` (configuration not stated), the inhibition was 0%.

Take `c1ccc(CNc2ncnc3ccccc23)cc1`: the inhibition is 12%.

In the case of `COc1cc(C(=O)N2CCCC(c3nc(-c4cccs4)no3)C2)cc(OC)c1OC` (configuration not stated), the inhibition is 0%. Under `COc1ccc(/C(O)=C2/C(=O)C(=O)N(Cc3cccnc3)C2c2ccncc2)cc1F` (configuration not stated) stands 4%; under `O=C(/C=C1\NC2(CCCC2)Cc2ccccc21)N1CCOCC1`, 0%; under `CCN(C(=O)c1c(-c2ccccc2)noc1C)c1ccccc1`, 0%.

On to `Cc1c(C(=O)OCC(C)C)[nH]c2c1C(=O)CC(c1ccco1)C2` (configuration not stated), for which the inhibition was 1%.

For the compound `COC(=O)c1sc(S(=O)(=O)Nc2ccc3cn[nH]c3c2)c(C(=O)OC)c1C`, the inhibition was 0%. Next, `COc1cc(C(c2sc3nc(C)nn3c2O)N2CC(C)CC(C)C2)cc(OC)c1OC` (configuration not stated): 0%; `Cc1ccc(S(=O)(=O)N(CCO)c2cc3c(s2)CCCC3)cc1`: 0%; `c1ccc2c(c1)CCCC2C1=NCCN1` (configuration not stated): 0%. As to `O=C1c2ccccc2C(=O)N1CC(O)Cn1nnc2ccccc21` (configuration not stated), the inhibition is 0%.

In the case of `COC(=O)c1ccc(CSc2ncnc3c2nnn3-c2ccc(OC)cc2)o1`, the inhibition was 0%. For `CCOC(=O)c1[nH]c(C)c(C(=O)Nc2ccccc2C)c1C`, the inhibition is 0%. For the compound `COCC(=O)Nc1sc2c(c1C(=O)OC)CCC(C)C2` (configuration not stated), the inhibition was 6%.

With `CCN(CCO)C1CC(=O)N(c2ccccc2C)C1=O` (configuration not stated), the inhibition is 0%. For the compound `CCOC(=O)c1ccc2[nH]c3c(c2c1)CN(C)CC3`, the inhibition was 1%.

Source of the values: PubChem BioAssay.
